MLL AF4-AF9 inh – MLL-AF4/AF9 protein interaction inhibition; P42568; inhibition, % at 10 µM; AlphaScreen, biotin-AF4 peptide binding to FLAG-AF9; actives 0.47% (n = 350,000);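 active = every replicate reaching a set inhibition limit, whatever the replicate mean, cut at about 25% in these data; inconclusive = mean inhibition reaches that limit but some replicates miss it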
Target sequence (P42568 whole entry, looked up): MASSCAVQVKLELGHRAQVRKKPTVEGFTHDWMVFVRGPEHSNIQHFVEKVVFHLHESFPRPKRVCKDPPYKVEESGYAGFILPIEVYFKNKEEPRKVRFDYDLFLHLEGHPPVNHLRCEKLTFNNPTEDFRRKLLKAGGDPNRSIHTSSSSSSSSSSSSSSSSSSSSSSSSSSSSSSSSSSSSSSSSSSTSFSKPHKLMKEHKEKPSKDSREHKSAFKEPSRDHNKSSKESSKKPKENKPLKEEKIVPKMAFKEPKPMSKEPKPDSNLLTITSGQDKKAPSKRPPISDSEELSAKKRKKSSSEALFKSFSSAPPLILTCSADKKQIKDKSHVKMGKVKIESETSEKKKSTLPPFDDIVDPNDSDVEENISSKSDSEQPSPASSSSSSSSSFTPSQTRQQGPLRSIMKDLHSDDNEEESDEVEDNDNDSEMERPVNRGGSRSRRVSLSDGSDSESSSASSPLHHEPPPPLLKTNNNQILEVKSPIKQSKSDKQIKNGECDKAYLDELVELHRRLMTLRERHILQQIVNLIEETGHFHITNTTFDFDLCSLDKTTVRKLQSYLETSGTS
GSIS activator – GLuc luminescence reporter in INS-1E cells, primary screen for activators of glucose-dependent secretion of insulin. AID 743287. INS-1E GLuc reporter insulin secretion, 2-3 h. actives 0.61% (n = 370,000). activation, % at 16.6 µM;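 active = lowest replicate activation of at least 40%, so every replicate reaches that level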
RAD52 inh – RAD52 (human) annealing inhibition; P43351; recombinant RAD52 DNA annealing, FRET fluorescence; inhibition, % at 18.7 µM; actives 0.46% (n = 360,000); AID 651710;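 active = every replicate showing at least 50% inhibition; inconclusive = mean inhibition at least 50% but not in every replicate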
DENV2 CPE rescue – inhibitors of DENV2 cytopathic effect; DENV2-infected cells, cytopathic effect rescue, plate reader; CPE inhibition, % at 9.99 µM; actives 1.7% (n = 350,000); in the data active = CPE inhibition above about 20%, passing the limit was not always enough; inconclusive = no clear call, values can overlap the other calls; tested in BHK-21 cells
RAD54 inh – blocks human RAD54 Holliday junction branch migration; FAM/BHQ fluorescence; inhibition, % at 10.4 µM; actives 0.14% (n = 360,000);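 active = mean normalized replicate activity at least 40 and at least half of replicates scoring 40 or more; inconclusive = only one of the two criteria met; inactive = mean below 40 and under half of replicates reaching 40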;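 also: inhibitors cause a drop in the FAM fluorescence signal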
dFosB activator – activators of mouse delta FosB homodimer; AID 493131; purified delta FosB, TAMRA-CDK5 oligo fluorescence polarization; percent of positive-control signal above neutral wells; activation, % at 25 µM; actives 0.99% (n = 340,000);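 active = mean activation above about 17%, with every replicate also reaching it, limit read from the data, passing the limit was not always enough; inconclusive = only one of the two conditions met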
Large screens that a line does not name were inactive. Hits are enriched below; roughly 3.1% of the tested compounds scored in any of these assays.

C[C@@H]1CCCCO[C@H](CN(C)S(=O)(=O)c2ccc(Cl)cc2)[C@@H](C)CN([C@@H](C)CO)C(=O)c2cc(NC(=O)Nc3ccc(F)cc3)ccc2O1	DENV2 CPE rescue 23 (no result: dFosB activator)
C[C@@H](NC(=O)C[C@H]1CC[C@H](NC(=O)Cc2ccccn2)[C@@H](CO)O1)c1ccccc1	none (no result: dFosB activator)
COc1ccc2c3c([nH]c2c1)[C@H](CO)N(C(=O)CN1CCOCC1)CC31CCN(C)CC1	none (no result: RAD54 inh, dFosB activator)
CC(=O)NCCCC[C@@H]1NC(=O)[C@@H]2C[C@H](C(=O)O)[C@H](c3ccc(O)cc3)N2C1=O	none (no result: GSIS activator, dFosB activator)
O=C(CCCCC(=O)NCCCc1ccccc1)NCCCc1ccccc1	none
Cc1ccc(C)c(NC(=O)/C(C#N)=C/c2cn(CC(=O)NCc3ccco3)c3ccccc23)c1	none (no result: RAD54 inh)
CCC(=O)Nc1ccc2c(c1)OC[C@@H](C)N(C(=O)CC1CC1)C[C@@H](C)[C@H](OC)CN(C)C2=O	none (no result: dFosB activator)
NCCCC[C@H](N)c1nnc([C@H](CCC(=O)O)NC(=O)C2CCNCC2)o1	MLL AF4-AF9 inh 28.1
O=C(COC(=O)c1cccs1)Nc1ccc(F)c(F)c1	none
COc1ccc2oc(-c3ccc(NC(=O)c4ccc(N5CCOCC5)c([N+](=O)[O-])c4)cc3)nc2c1	GSIS activator 109 (no result: MLL AF4-AF9 inh, RAD52 inh, DENV2 CPE rescue)
C[C@@H]1CN([C@@H](C)CO)C(=O)c2cc(NC(=O)c3ccccc3)ccc2O[C@@H](C)CCCCO[C@@H]1CN(C)C(=O)C1CCCCC1	none (no result: dFosB activator)
CCCn1c(N)c(C(=O)COC(=O)/C=C/c2ccc(OC(F)F)c(OC)c2)c(=O)[nH]c1=O	dFosB activator 22
COc1ccc(NC(=O)Nc2ccc3c(c2)C(=O)N([C@@H](C)CO)C[C@H](C)[C@H](CN(C)Cc2ccccc2)O3)cc1	none (no result: dFosB activator)
Cc1ccc(S(=O)(=O)Nc2ccc3c(c2)C(=O)N([C@H](C)CO)C[C@@H](C)[C@@H](CN(C)C(=O)NC(C)C)OCCCC[C@@H](C)O3)cc1	none (no result: dFosB activator)
CNC(=O)C[C@H]1CC[C@@H]2[C@H](COc3ccc(NC(=O)c4ccccc4Cl)cc3C(=O)N2C)O1	none (no result: dFosB activator)
C[C@@H]1CCCCO[C@H](CN(C)S(=O)(=O)c2ccc(Cl)cc2)[C@@H](C)CN([C@@H](C)CO)C(=O)c2cc(NS(=O)(=O)c3cccs3)ccc2O1	DENV2 CPE rescue 69 (no result: dFosB activator)
CCCNC(=O)N(C)C[C@H]1Oc2cc(C3=CCCCC3)ccc2S(=O)(=O)N([C@@H](C)CO)C[C@@H]1C	none (no result: dFosB activator)
COCC(=O)N1CCCCN2[C@H](C1)[C@H](c1ccc(-c3ccc(C)cc3)cc1)[C@@H]2CO	none (no result: dFosB activator)
CO[C@H]1CN(C)C(=O)c2cc(NC(=O)NC3CCCCC3)ccc2OC[C@@H](C)N(CCc2ccccc2)C[C@@H]1C	none (no result: dFosB activator)
Cc1cccc(NC(=O)CSc2ccc(-c3ccc4c(c3)OCO4)nn2)c1C	GSIS activator 94.1 (no result: MLL AF4-AF9 inh, RAD52 inh, DENV2 CPE rescue)
Cc1ccc(S(=O)(=O)Nc2ccc(O)c3ncccc23)cc1	MLL AF4-AF9 inh 26, DENV2 CPE rescue 107
CCN1CCN(c2ccc(S(=O)(=O)N3CCCCC3)cc2NC(=O)c2cccc(C(F)(F)F)c2)CC1	dFosB activator 20.9
COc1ccc(-c2nc(N)ncc2-c2ccc(OC)c(OC)c2)c(O)c1	GSIS activator 49
CN(C)c1ccc2c(c1)[C@@H]1C[C@@H](CC(=O)NCc3cccc(F)c3)O[C@@H](CO)[C@@H]1O2	none (no result: dFosB activator)
CCOc1ccc(Nc2oc(-c3cccc(Cl)c3)nc2C#N)cc1	GSIS activator 106 (no result: MLL AF4-AF9 inh, RAD52 inh, DENV2 CPE rescue, RAD54 inh)
COc1ccc2c(c1)OC[C@H]1[C@H]2N2C(=O)c3cc(OC)ccc3NC(=O)[C@@]2(C)[C@H]1c1ccccc1	DENV2 CPE rescue 47 (no result: MLL AF4-AF9 inh)
COC(=O)C1C(=O)NC(SC)=C(C#N)C1c1ccccc1 (stereo not drawn)	GSIS activator 40 (no result: MLL AF4-AF9 inh, RAD52 inh, DENV2 CPE rescue)
CN(C)CC(=O)N[C@H]1CC[C@H](CCNC(=O)C2CCCC2)O[C@H]1CO	DENV2 CPE rescue 26.7 (no result: dFosB activator)
